In PubChem BioAssay (EPA / NIEHS):
Results filed as inconclusive are left out. Active and inactive are the calls of the source. The calls were made as follows, unless noted: active = hit-call score of the fitted dose curve at least 0.9, where 1 is the maximum; inconclusive = response in the unintended direction; inactive = score below 0.9.

Experiments:
[1] = CEETOX_H295R_ANDR_noMTC: CeeTox H295R High-throughput Steroidogenesis Assay for Androstenedione (ANDR), maximum tolerated concentration (MTC) filtered results only (AID 2283915; active = hit-call score of the fitted dose curve at least 0.9, where 1 is the maximum; inactive = score below 0.9); details: actives raise or lower the signal
In short: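 H295R cells, passage 10 or below, prestimulated 48 h with 10 uM forskolin, then exposed 48 h to chemical in 0.1% DMSO. Medium androstenedione extracted with MTBE, quantified by HPLC-MS/MS; concentrations not MTC-filtered; bidirectional fit versus DMSO.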

[2] = CEETOX_H295R_CORTISOL_noMTC: CeeTox H295R High-throughput Steroidogenesis Assay for Cortisol, maximum tolerated concentration (MTC) filtered results only (AID 2283916; active = hit-call score of the fitted dose curve at least 0.9, where 1 is the maximum; inactive = score below 0.9); details: actives raise or lower the signal
In short: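 H295R adrenal cells were pre-stimulated 48 h with 10 uM forskolin, then exposed 48 h to test chemical in 0.1% DMSO. Medium cortisol was measured by MTBE extraction and HPLC-MS/MS; bidirectional fit versus DMSO, concentrations not MTC-filtered.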

[3] = CEETOX_H295R_CORTIC_noMTC: CeeTox H295R High-throughput Steroidogenesis Assay for Corticosterone (CORTIC), maximum tolerated concentration (MTC) filtered results only (AID 2283917; active = hit-call score of the fitted dose curve at least 0.9, where 1 is the maximum; inactive = score below 0.9); details: actives raise or lower the signal
In short: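 H295R, 10 uM forskolin prestim 48 h → test chem (0.1% DMSO final) 48 h → media MTBE extraction → HPLC-MS/MS corticosterone. Bidirectional fit vs DMSO baseline; no MTT-based MTC filtering.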

[4] = CEETOX_H295R_DOC_noMTC: CeeTox H295R High-throughput Steroidogenesis Assay for DOC, maximum tolerated concentration (MTC) filtered results only (AID 2283918; active = hit-call score of the fitted dose curve at least 0.9, where 1 is the maximum; inactive = score below 0.9); details: actives raise or lower the signal
In short: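 H295R cells prestimulated 48 h with 10 uM forskolin, then exposed 48 h to test chemical (0.1% DMSO final). Medium 11-deoxycorticosterone extracted with MTBE, quantified by HPLC-MS/MS; bidirectional fit versus DMSO, concentrations not MTC-filtered.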

[5] = CEETOX_H295R_PROG_noMTC: CeeTox H295R High-throughput Steroidogenesis Assay for Progesterone (PROG), maximum tolerated concentration (MTC) filtered results only (AID 2283920; active = hit-call score of the fitted dose curve at least 0.9, where 1 is the maximum; inactive = score below 0.9); details: actives raise or lower the signal
In short: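 H295R human adrenal cells were prestimulated 48 h with 10 uM forskolin, then exposed 48 h to test chemical (0.1% DMSO final). Progesterone in medium was quantified by HPLC-MS/MS; bidirectional fitting versus DMSO, concentrations not MTC-filtered.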

[6] = CEETOX_H295R_TESTO_noMTC: CeeTox H295R High-throughput Steroidogenesis Assay for Testosterone (TESTO), maximum tolerated concentration (MTC) filtered results only (AID 2283924; active = hit-call score of the fitted dose curve at least 0.9, where 1 is the maximum; inactive = score below 0.9); details: actives raise or lower the signal
In short: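 H295R cells prestimulated 48 h with 10 uM forskolin, then exposed 48 h to chemicals in 0.1% DMSO final. Testosterone in medium quantified by MTBE extraction and HPLC-MS/MS; bidirectional fit versus DMSO, concentrations […] filtered by MTT-based maximum tolerated concentration.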

[7] = molecular target: human Purinergic Receptor P2Y, P2RY1 (gene 5028) (UniProt P47900); assay: NVS_GPCR_hPY2: NovaScreen (NVS) G Protein-Coupled Receptor Assay for human Purinergic Receptor P2Y (AID 2283281)
Chain of human Purinergic Receptor P2Y, P2RY1 (gene 5028) (P47900 whole entry, looked up): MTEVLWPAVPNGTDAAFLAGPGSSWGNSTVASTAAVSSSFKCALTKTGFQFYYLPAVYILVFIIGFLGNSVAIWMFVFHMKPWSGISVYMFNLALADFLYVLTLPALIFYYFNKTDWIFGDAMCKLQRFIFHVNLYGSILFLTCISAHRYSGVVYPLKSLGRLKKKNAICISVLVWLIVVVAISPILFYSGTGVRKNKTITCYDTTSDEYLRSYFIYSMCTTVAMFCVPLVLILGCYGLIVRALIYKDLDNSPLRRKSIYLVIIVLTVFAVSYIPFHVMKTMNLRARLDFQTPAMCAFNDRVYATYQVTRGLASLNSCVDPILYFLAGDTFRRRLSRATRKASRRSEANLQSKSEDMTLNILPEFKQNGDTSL
In short: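 Cell-free radioligand binding using U937-derived protein, 1 h after dosing, filter-based scintillation counting. Screened in duplicate at 25 uM; actives rerun as concentration-response up to 50 uM; loss of signal versus DMSO.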

[8] = molecular target: Serine/threonine-protein phosphatase PP1-alpha catalytic subunit (Homo sapiens) (UniProt P62136); assay: NVS_ENZ_hPPP1CA: NovaScreen (NVS) Enzymatic Assay for human Protein Phosphatase 1 Aatalytic subunit Alpha (PPP1CA) (AID 2283200)
Chain of Serine/threonine-protein phosphatase PP1-alpha catalytic subunit (Homo sapiens) (P62136 whole entry, looked up): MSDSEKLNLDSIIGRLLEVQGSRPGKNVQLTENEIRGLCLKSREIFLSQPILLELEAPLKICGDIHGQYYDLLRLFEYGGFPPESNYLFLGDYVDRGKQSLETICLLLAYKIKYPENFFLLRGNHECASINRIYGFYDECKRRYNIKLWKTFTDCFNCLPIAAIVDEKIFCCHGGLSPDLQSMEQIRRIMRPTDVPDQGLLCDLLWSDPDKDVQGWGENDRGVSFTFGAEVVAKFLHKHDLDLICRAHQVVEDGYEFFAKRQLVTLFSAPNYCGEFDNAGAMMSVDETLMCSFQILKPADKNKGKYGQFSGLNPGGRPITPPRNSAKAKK
In short: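 Recombinant enzyme activity read by fluorescence with electrophoretic mobility shift separating substrate from product, 1.33 h after dosing; loss of signal vs DMSO baseline. Primary screen in duplicate at 25 uM; actives retested in concentration-response up to 50 uM.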

[9] = molecular target: human Protein Tyrosine Phosphatase Non-receptor Type 4 (PTPN4), PTPN4 (gene 5775) (UniProt P29074); assay: NVS_ENZ_hPTPN4: NovaScreen (NVS) Enzymatic Assay for human Protein Tyrosine Phosphatase Non-receptor Type 4 (PTPN4) (AID 2283208)
Chain of human Protein Tyrosine Phosphatase Non-receptor Type 4 (PTPN4), PTPN4 (gene 5775) (P29074 whole entry, looked up): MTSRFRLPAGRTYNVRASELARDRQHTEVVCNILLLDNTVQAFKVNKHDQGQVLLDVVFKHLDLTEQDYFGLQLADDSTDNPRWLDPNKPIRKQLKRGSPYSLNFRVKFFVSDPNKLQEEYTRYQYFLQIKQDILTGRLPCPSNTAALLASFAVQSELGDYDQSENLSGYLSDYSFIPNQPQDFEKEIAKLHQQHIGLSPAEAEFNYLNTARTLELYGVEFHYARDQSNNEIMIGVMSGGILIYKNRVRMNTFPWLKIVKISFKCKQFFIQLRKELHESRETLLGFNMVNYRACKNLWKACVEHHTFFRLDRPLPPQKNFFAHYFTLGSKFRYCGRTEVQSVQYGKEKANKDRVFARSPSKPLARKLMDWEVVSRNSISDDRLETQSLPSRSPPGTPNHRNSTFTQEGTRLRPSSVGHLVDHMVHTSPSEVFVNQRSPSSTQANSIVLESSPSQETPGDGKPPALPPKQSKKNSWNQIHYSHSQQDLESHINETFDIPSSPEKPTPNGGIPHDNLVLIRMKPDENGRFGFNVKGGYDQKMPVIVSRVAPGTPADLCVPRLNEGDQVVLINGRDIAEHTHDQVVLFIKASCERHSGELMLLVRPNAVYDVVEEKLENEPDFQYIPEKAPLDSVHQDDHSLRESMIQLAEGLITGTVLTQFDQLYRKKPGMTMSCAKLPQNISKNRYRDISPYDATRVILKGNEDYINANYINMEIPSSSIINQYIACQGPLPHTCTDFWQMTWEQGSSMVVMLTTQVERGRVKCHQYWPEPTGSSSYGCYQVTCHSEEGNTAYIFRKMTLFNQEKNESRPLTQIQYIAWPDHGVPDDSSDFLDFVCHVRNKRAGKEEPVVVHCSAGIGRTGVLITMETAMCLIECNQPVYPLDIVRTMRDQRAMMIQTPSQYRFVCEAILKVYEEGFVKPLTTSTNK
In short: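 Cell-free assay of PTPN4 expressed in Sf9 cells, using a fluorescent substrate with product separated by mobility shift; read 1.33 h after dosing. Single-point screen at 25 uM, then concentration-response up to 50 uM. Loss of signal relative to DMSO.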

[10] = Tanguay_ZF_120hpf_PIG_legacy: (Legacy) Oregon State University Tanguay Lab 120 Hour Post-fertilization zebrafish Assay for Pigmentation Malformation (AID 2283650)
In short: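 Tropical 5D wild-type zebrafish embryos, dechorionated with pronase at 4 hpf, were exposed singly from 6 hpf to 120 hpf statically at 28C in sealed, dark plates with 0.64% DMSO; pigmentation scored present/absent by brightfield microscopy, fitted against DMSO.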

[11] = CCTE_Padilla_ZF_144hpf_TERATOSCORE: (Legacy) CCTE's 144 Hour Post-fertilization zebrafish Assay Teratoscore, Padilla Lab (AID 2283679; active = hit-call score of the fitted dose curve at least 0.9, where 1 is the maximum; inactive = score below 0.9;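 also: zebrafish embryos with chorions exposed by immersion from 6-8 hpf to 5 dpf with daily renewal; teratogenicity score from eye scoring of death hatching and malformations at 144 hpf; higher score means more developmental defects relative to DMSO baseline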)
In short: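 Larvae scored by eye at 144 hpf for death, hatching and malformations after a day in clean Hanks'. Before that, daily-renewed exposure at 80 uM (0.4% DMSO, 26C) from roughly 6-8 hpf through 5 dpf, 4 embryos per chemical.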

[12] = molecular target: human CYP1A2, CYP1A2 (gene 1544) (UniProt P05177); assay: NVS_ADME_hCYP1A2: NovaScreen (NVS) CYP450-related Enzyme Activity (ADME) Assay for human CYP1A2 (AID 2283102)
Chain of human CYP1A2, CYP1A2 (gene 1544) (P05177 whole entry, looked up): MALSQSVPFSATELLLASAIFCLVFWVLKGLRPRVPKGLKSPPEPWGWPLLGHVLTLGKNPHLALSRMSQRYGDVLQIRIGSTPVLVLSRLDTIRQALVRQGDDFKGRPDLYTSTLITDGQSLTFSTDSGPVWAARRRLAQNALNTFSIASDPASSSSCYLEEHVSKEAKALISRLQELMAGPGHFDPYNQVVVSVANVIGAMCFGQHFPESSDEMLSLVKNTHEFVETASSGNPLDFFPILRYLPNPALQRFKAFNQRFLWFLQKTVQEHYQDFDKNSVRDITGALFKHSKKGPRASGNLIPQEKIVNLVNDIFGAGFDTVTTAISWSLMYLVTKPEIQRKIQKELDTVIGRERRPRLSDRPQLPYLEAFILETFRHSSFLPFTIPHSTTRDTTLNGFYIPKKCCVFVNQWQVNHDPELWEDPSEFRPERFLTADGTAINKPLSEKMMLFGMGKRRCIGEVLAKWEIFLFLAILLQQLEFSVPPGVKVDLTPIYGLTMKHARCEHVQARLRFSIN
In short: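 rec. hCYP1A2 (insect cells), cell-free; fluorogenic substrate; 0.5 h; FI read. Baseline = acetonitrile; signal loss = inhibition. 10 uM duplicate primary → conc. series for actives.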

[13] = molecular target: human Aurora Kinase A - serine/threonine-protein Kinase 6 (AurA), AURKA (gene 6790) (UniProt O14965); assay: NVS_ENZ_hAurA: NovaScreen (NVS) Enzymatic Assay for human Aurora Kinase A - serine/threonine-protein Kinase 6 (AurA) (AID 2283142)
Chain of human Aurora Kinase A - serine/threonine-protein Kinase 6 (AurA), AURKA (gene 6790) (O14965 whole entry, looked up): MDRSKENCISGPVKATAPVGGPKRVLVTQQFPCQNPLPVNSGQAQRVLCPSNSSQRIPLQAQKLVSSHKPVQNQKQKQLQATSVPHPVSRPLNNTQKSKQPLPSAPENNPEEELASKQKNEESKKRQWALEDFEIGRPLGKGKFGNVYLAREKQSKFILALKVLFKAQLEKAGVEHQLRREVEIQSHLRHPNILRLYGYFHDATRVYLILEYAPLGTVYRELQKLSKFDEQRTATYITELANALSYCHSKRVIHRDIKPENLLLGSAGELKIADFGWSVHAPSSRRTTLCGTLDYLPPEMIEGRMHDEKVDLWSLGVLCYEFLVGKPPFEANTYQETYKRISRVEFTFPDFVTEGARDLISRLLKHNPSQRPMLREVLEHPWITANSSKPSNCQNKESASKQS
In short: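 Cell-free enzymatic assay with human Aurora A, 1 hour after dosing. Fluorescent substrate turnover detected after electrophoretic mobility shift separation of substrate and product. Screened at 25 uM, actives retested in concentration-response up to 50 uM.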

[14] = molecular target: human c-Jun N-terminal Kinases (JNK2), MAPK9 (gene 5601) (UniProt P45984); assay: NVS_ENZ_hJNK2: NovaScreen (NVS) Enzymatic Assay for human c-Jun N-terminal Kinases (JNK2) (AID 2283171)
Chain of human c-Jun N-terminal Kinases (JNK2), MAPK9 (gene 5601) (P45984 whole entry, looked up): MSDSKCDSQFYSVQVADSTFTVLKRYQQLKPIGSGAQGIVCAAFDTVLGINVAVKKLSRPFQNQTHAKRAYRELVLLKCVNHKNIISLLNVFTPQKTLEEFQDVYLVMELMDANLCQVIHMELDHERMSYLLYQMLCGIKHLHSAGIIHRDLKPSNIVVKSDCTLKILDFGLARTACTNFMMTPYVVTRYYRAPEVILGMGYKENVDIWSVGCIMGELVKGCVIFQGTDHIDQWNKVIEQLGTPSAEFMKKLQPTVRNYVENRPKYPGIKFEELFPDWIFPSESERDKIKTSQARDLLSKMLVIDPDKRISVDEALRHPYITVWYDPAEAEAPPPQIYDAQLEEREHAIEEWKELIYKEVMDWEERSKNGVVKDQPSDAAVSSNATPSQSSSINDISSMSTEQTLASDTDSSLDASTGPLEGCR
In short: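 Cell-free recombinant human JNK2 activity assay; fluorescent substrate and product separated by electrophoretic mobility shift, read 1 h after dosing. Primary duplicate screen at 25 uM; actives run in concentration-response up to 50 uM, relative to DMSO.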

[15] = molecular target: Mitogen-activated protein kinase 3 (Homo sapiens) (UniProt P27361); assay: NVS_ENZ_hMAPK3: NovaScreen (NVS) Enzymatic Assay for human Mitogen-Activated Protein Kinase 3 (MAPK 3) (AID 2283177)
Chain of Mitogen-activated protein kinase 3 (Homo sapiens) (P27361 whole entry, looked up): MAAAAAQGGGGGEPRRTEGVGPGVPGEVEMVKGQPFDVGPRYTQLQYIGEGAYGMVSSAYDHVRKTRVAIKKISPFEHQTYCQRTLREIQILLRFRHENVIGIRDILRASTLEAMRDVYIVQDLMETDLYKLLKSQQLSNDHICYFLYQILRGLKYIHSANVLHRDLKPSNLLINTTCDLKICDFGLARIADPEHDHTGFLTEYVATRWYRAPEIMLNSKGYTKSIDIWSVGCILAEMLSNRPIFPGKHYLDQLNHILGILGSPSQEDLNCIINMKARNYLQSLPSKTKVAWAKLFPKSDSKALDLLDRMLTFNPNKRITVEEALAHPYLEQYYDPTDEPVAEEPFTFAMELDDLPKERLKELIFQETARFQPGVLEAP
In short: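 Cell-free enzymatic assay with recombinant protein and specific substrate; fluorescence and electrophoretic mobility shift read-out 1 h after dosing. Primary screen duplicate at 25 uM; actives then run in concentration-response up to 50 uM, loss of signal versus DMSO.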

[16] = molecular target: human Mitogen- and Stress-activated Protein Kinase-1 (Msk1), RPS6KA5 (gene 9252) (UniProt O75582); assay: NVS_ENZ_hMsk1: NovaScreen (NVS) Enzymatic Assay for human Mitogen- and Stress-activated Protein Kinase-1 (Msk1) (AID 2283187)
In short: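 Recombinant kinase with fluorescent substrate; product separated by electrophoretic mobility shift, read 1 h after dosing. Screened in duplicate at 25 uM; hits (e.g. ≥30% inhibition) tested in concentration–response up to 50 uM. DMSO baseline.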

[17] = molecular target: human CYP2C9, CYP2C9 (gene 1559) (UniProt P11712); assay: NVS_ADME_hCYP2C9: NovaScreen (NVS) CYP450-related Enzyme Activity (ADME) Assay for human CYP2C9 (AID 2283108)
In short: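 Cell-free assay of recombinant human CYP2C9 produced in Sf9 cells, with enzyme activity read by fluorescence intensity 0.75 h after compound addition. Loss of signal versus an acetonitrile negative control indicates inhibition. Primary screen used 10 uM in duplicate; actives were retested in concentration series.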

[18] = molecular target: rat CYP2A1, Cyp2a1 (gene 24894) (UniProt P11711); assay: NVS_ADME_rCYP2A1: NovaScreen (NVS) CYP450-related Enzyme Activity (ADME) Assay for rat CYP2A1 (AID 2283114; active = hit-call score of the fitted dose curve at least 0.9, where 1 is the maximum; inactive = score below 0.9)
Chain of rat CYP2A1, Cyp2a1 (gene 24894) (P11711 whole entry, looked up): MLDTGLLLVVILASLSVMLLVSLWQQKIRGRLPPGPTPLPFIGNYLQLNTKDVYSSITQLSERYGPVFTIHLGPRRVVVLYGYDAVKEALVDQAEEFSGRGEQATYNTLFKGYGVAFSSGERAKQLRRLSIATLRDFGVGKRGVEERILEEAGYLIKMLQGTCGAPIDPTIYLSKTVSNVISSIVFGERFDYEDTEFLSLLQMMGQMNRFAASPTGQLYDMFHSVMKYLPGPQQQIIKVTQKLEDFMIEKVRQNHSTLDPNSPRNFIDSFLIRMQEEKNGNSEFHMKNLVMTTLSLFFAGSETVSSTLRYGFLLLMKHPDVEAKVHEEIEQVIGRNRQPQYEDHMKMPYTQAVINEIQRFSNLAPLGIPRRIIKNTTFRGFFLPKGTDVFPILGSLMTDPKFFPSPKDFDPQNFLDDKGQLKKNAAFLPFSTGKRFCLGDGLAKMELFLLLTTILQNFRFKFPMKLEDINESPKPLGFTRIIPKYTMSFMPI
In short: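 Recombinant rat CYP2A1, cell-free, fluorogenic substrate turnover read by fluorescence intensity 0.75 h after dosing. Primary screen at 10 uM in duplicate; actives rerun as concentration-response up to 20 uM; loss of signal versus acetonitrile control.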

[19] = molecular target: rat CYP2C11, Cyp2c11 (gene 29277) (UniProt P08683); assay: NVS_ADME_rCYP2C11: NovaScreen (NVS) CYP450-related Enzyme Activity (ADME) Assay for rat CYP2C11 (AID 2283118)
Chain of rat CYP2C11, Cyp2c11 (gene 29277) (P08683 whole entry, looked up): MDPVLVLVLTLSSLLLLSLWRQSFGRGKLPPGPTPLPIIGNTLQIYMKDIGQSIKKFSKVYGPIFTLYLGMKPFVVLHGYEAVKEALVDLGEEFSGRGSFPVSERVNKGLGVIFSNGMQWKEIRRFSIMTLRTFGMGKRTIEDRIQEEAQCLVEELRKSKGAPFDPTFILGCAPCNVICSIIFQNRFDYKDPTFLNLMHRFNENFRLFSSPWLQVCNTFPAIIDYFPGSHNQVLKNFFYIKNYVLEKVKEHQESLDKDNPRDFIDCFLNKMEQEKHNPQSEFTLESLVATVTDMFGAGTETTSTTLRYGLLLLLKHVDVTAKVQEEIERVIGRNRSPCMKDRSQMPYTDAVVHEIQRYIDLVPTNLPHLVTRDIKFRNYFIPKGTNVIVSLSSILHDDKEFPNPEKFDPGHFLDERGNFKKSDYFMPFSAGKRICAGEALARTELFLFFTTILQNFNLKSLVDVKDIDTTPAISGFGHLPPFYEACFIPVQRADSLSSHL
In short: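 Cell-free recombinant rat enzyme with fluorescent substrate; readout 0.33 h after dosing, loss of signal versus acetonitrile control. Initial duplicate single-point at 10 uM; actives rerun in concentration series.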

[20] = molecular target: rat CYP2C13, Cyp2c13 (gene 171521) (UniProt P20814); assay: NVS_ADME_rCYP2C13: NovaScreen (NVS) CYP450-related Enzyme Activity (ADME) Assay for rat CYP2C13 (AID 2283121)
Chain of rat CYP2C13, Cyp2c13 (gene 171521) (P20814 whole entry, looked up): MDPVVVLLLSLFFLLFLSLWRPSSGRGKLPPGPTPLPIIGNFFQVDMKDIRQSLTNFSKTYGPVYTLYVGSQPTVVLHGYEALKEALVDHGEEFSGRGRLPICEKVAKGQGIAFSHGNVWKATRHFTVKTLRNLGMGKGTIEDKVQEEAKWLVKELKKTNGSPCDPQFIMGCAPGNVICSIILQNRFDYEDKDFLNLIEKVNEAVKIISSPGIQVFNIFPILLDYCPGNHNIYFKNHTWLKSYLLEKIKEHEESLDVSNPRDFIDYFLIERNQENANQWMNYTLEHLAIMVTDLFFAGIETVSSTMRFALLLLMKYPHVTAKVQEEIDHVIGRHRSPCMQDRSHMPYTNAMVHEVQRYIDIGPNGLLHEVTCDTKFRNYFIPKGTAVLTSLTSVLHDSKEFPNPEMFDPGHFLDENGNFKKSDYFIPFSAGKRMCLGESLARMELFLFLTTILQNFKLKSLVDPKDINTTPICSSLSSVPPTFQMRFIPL
In short: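 Recombinant rat CYP2C13 with fluorogenic substrate, 0.75 h cell-free incubation; primary screen in duplicate at 10 uM, actives followed in concentration series. Fluorescence loss relative to acetonitrile control indicates inhibition.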

C[C@]12CC[C@H](O)C[C@H]1CC[C@@H]1[C@@H]2C[C@@H](O)[C@]2(C)[C@@H](C3=CC(=O)OC3)CC[C@]12O
AC50 [1]: 5.44 µM (active)
AC50 [2]: 4.34 µM (active)
AC50 [3]: 3.91 µM (active)
AC50 [4]: 10.8 µM (active)
AC50 [5]: 10.7 µM (active)
AC50 [6]: 4.25 µM (active)

CCOC(=O)NC(=S)Nc1ccccc1NC(=S)NC(=O)OCC
outcome [7]: inactive

O=C(CCl)c1ccccc1
outcome [8]: inactive
outcome [9]: inactive
outcome [10]: inactive
AC50 [11]: 4.85 µM (active)

N#CCCCCC#N
outcome [12]: inactive
outcome [13]: inactive
outcome [14]: inactive
outcome [15]: inactive
outcome [16]: inactive

CC(C)(c1cc(Cl)c(O)c(Cl)c1)c1cc(Cl)c(O)c(Cl)c1
AC50 [17]: 2.29 µM (active)

CC(Cc1ccc(C(C)(C)C)cc1)CN1C[C@@H](C)O[C@@H](C)C1 (stereo not given in full)
AC50 [18]: 3.26 µM (active)

O=CNC(N1CCN(C(NC=O)C(Cl)(Cl)Cl)CC1)C(Cl)(Cl)Cl (stereo not given)
AC50 [19]: 5.16 µM (active)
outcome [20]: inactive
